# Data taken from PubChem BioAssay (EPA / NIEHS).
# Activity calls are given as the source filed them. Rule for the calls: active = hit-call score of the fitted dose curve at least 0.9, where 1 is the maximum; inactive = score below 0.9.
# Assay: BSK_3C_TissueFactor: BioMAP Diversity Plus: 3C Assay for Tissue Factor Biomarker Activity (AID 2282997)
# Details: BioMAP 3C HUVEC, tissue factor biomarker readout; actives raise or lower the signal
# Protocol: BSK_3C is a cell-based, multiplexed-readout assay that uses umbilical vein endothelium, a human vascular primary cell, with measurements taken at 24 hours after chemical dosing in a 96-well plate.BSK_3C_TissueFactor is an assay component measured in the BSK_3C assay. It measures Tissue Factor antibody related to regulation of gene expression using ELISA technology.Data from the assay component BSK_3C_TissueFactor was analyzed into 1 assay endpoint. This assay endpoint, BSK_3C_TissueFactor, was analyzed with bidirectional fitting relative to DMSO as the negative control and baseline of activity. Using a type of binding reporter, gain or loss-of-signal activity can be used to understand changes in the signaling as they relate to the gene F3. Furthermore, this assay endpoint can be referred to as a primary readout, because this assay has produced multiple assay endpoints where this one serves a signaling function. To generalize the intended target to other relatable targets, this assay endpoint is annotated to the cytokine intended target family, where the subfamily is coagulation factor.
# The levels of cell surface (or secreted, indicated by the prefix "s") biomarker endpoints were measured by ELISA. Overt cytotoxicity to cells in confluent adherent cultures (all systems other than the BT system) was assessed by measuring total protein levels using sulforhodamine B (SRB) staining in parallel cultures at the time of biomarker measurements, indicated as SRB endpoints. For proliferation assays for adherent cell types, individual cell types are cultured at sub-confluence and relative cell numbers quantified by SRB staining at time points optimized for each system (48 h: 3C and CASM3C systems; 72 h: BT and HDF3CGF systems; 96 h: SAg system). SRB was performed by staining cells with 0.1% SRB after fixation with 10% TCA and reading wells at 560 nm.Viability and proliferation of PBMC (T cells) was quantified by Alamar Blue reduction for the SAg and BT systems. For PBMC viability (referred to as PBMC Cytotoxicity within the assay endpoint names), cells were plated (75,000/well in a 96-well plate) and then chemical samples added for 1 h before addition of activators, SEB and TSST-1 (20 ng/mL final concentration each). Cells were incubated for 90 h. Then, Alamar Blue (20 uL/well) (Invitrogen, Cat DAL1100) was added for 6 h, and the plates were read with a fluorescence microplate reader at 546/580 nm (excitation/emission). For PBMC proliferation, cells were plated and activated as above but incubated for only 16 h prior to addition of Alamar Blue. Plates were read after 6 h.
SMILES,AC50,outcome
C=CC(Cl)CCl (stereo not given),0.0174 µM (active),
OCCN(CCO)CCO,,inactive
Cc1cccc(OP(=O)(Oc2cccc(C)c2)Oc2cccc(C)c2)c1,,inactive
Cc1cc(Cl)ccc1OC(C)C(=O)O (stereo not given),,inactive
Cc1ccc2nc3sc(=O)sc3nc2c1,,inactive
CC(C)(C)c1cc([N+](=O)[O-])cc(C(C)(C)C)c1O,3.94 µM (active),
CC(C)(C)c1ccccc1O,,inactive
O=C(O)C1(c2ccc3c(c2)OC[C@H](Cc2ccc(-c4ccccc4)cc2)[C@H]3O)CCCC1,,inactive
O=S(=O)(c1ccc(Cl)cc1)c1cc(Cl)c(Cl)cc1Cl,,inactive
O=C1C=CC(=O)c2ccccc21,1.93 µM (active),
Cc1cc(C)cc(C)c1,,inactive
O=C(N[C@H]1CN2CCC1CC2)c1ccc2c(c1)OCCO2,,inactive
C#CCOC(=O)/C=C(C)/C=C/CC(C)CCCC(C)C (stereo not given),,inactive
CCOC(=O)CC(=O)CCl,,inactive
N#Cc1cccnc1,,inactive
Cc1ccc(OP(=O)(Oc2ccc(C)cc2C)Oc2ccc(C)cc2C)c(C)c1,,inactive
OC(Cc1ccccc1Cl)(Cn1[nH]cnc1=S)C1(Cl)CC1 (stereo not given),,inactive
N#CCCC(Br)(C#N)CBr (stereo not given),7.47 µM (active),
Cc1cc(Cl)ccc1N,,inactive
Nc1c(Oc2ccccc2)cc(O)c2c1C(=O)c1ccccc1C2=O,,inactive

SMILES,AC50,outcome
CN(C)C(=S)S,,inactive
OC(Cc1ccccc1Cl)(Cn1cncn1)C1(Cl)CC1 (stereo not given),,inactive
CC(C)N(C(=O)CCl)c1ccccc1,,inactive
CCCCCCCCCCCCc1cccc(S(=O)(=O)O)c1,,inactive
CCOP(=S)(OCC)OP(=S)(OCC)OCC,,inactive
CCOP(=S)(OCC)SCS(=O)(=O)C(C)(C)C,,inactive
Cc1c([N+](=O)[O-])c(C)c([N+](=O)[O-])c(C(C)(C)C)c1[N+](=O)[O-],,inactive
CC1(C)[C@H](C(=O)O[C@H](C#N)c2cccc(Oc3ccccc3)c2)[C@@H]1/C=C(\Cl)C(F)(F)F,,inactive
CC(C=O)Cc1ccc2c(c1)OCO2 (stereo not given),,inactive
CCC(C)(C#N)N=NC(C)(C#N)CC (stereo not given),,inactive
c1ccc(-c2cccc(-c3ccccc3)c2)cc1,4.68 µM (active),
O=C(Cc1ccccc1)OCCc1ccccc1,,inactive
CCCCCCCCCCCCN(C)C,,inactive
Nc1ccc(N)cc1,,inactive
O=[N+]([O-])c1ccc(Nc2ccccc2)cc1,,inactive
O=C(CCl)NCO,,inactive
Cc1ccccc1OP(=O)(Oc1ccccc1)Oc1ccccc1,20 µM (active),
COCC(=O)N(c1c(C)cccc1C)[C@H](C)C(=O)OC,,inactive
CCCCN(CCCC)C(=S)[S-].CCCCN(CCCC)C(=S)[S-].[Ni+2],,inactive
O=S(=O)(C(Cl)(Cl)Cl)C(Cl)(Cl)Cl,1.11 µM (active),
